Hits are enriched below; roughly 4.8% of the tested compounds scored in any of these assays.
ssDAF-12 act: activates DAF-12 receptor from parasite S. stercoralis; AID 652126; activation, % at 6.8 µM; 1% of 370,000 active; HEK293 ssDAF-12/GRIP1 lit1-tk-luc reporter, luminescence; % of 3 µM dafachronic acid response;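 active means activation above the mean over all tested compounds plus 3 SD, cut at about 0.9% in these data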;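 further: 0% = DMSO-only wells and 100% = 3 µM delta7-dafachronic acid wells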
NR1D1 modulator: modulates human Rev-erb alpha binding to DNA | Rev-erbα–FITC-DNA binding, fluorescence polarization, 90 min | 0.79% of 370,000 active | activity, % at 10 µM | P20393;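 active means activity above about 14%, limit read from the data; passing the limit was not always enough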;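 further: 0% = DMSO wells with 35 nM protein and 100% = DMSO wells with 750 nM protein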
hgDAF12 agonist: activates the H. glycines DAF-12 receptor ligand-binding domain; HEK293 GAL4-hgDAF12 UAS-luciferase reporter, agonist luminescence; normalized to butyrate control; activation, % at 6.8 µM; 1.8% of 370,000 active; AID 687014;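 active means activation above a cutoff set at the mean of all screened compounds plus 3 SD, cut at about 10% in these data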;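 further: 0% = DMSO wells and 100% = sodium butyrate wells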
DAX1 inh-1: inhibitors of human orphan nuclear receptor DAX1 (NR0B1); 0.99% of 340,000 active; P51843; HEK293 Gal4-DAX1 luciferase reporter, luminescence; inhibition, % at 6.75 µM;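 active means inhibition above the mean over all tested compounds plus 3 SD, cut at about 4.2% in these data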;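 further: 0% = DAX1-transfected cells with DMSO and 100% = empty-vector control cells with DMSO; inhibition shows as a rise in luminescence from relieved DAX1 repression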
DAX1 inh-2: blocks DAX1 repression of SF-1 activated StAR promoter. HEK293T StAR-luciferase reporter, SF-1/DAX-1 repression relief. 1.1% of 370,000 active. inhibition, % at 6.8 µM;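 active means inhibition above the mean over all tested compounds plus 3 SD, cut at about 3.6% in these data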;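 further: 0% = DAX-1 cells with DMSO and 100% = cells lacking DAX-1 with DMSO; higher inhibition means more luminescence from relief of DAX-1 repression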
hcDAF-12 act: H. contortus DAF-12 activation, primary screen | HEK293 hcDAF-12 lit1-tk-luc reporter, luminescence; 0% DMSO, 100% Δ7-dafachronic acid | activation, % at 6.8 µM | 1.4% of 370,000 active | AID 652067;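 active means activation above the mean of all tested compounds plus 3 SD, cut at about 5.5% in these data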;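 further: 100% = response to 3 µM Δ7-dafachronic acid high control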
DAX1 inh confirm: confirmation of human DAX1 (NR0B1) inhibitors. 87% of 2,400 active. shares compounds with DAX1 inh-2. inhibition, % at 6.8 µM. HEK293T StAR-promoter luciferase reporter, SF-1/DAX-1 repression;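 active means inhibition above the average of every tested compound plus 3 SD, cut at about 3.8% in these data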;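 further: 0% = DAX-1 cells with DMSO and 100% = no DAX-1 control cells with DMSO; active compounds raise luminescence by relieving repression of the StAR reporter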
Target sequence (P51843 whole entry, looked up): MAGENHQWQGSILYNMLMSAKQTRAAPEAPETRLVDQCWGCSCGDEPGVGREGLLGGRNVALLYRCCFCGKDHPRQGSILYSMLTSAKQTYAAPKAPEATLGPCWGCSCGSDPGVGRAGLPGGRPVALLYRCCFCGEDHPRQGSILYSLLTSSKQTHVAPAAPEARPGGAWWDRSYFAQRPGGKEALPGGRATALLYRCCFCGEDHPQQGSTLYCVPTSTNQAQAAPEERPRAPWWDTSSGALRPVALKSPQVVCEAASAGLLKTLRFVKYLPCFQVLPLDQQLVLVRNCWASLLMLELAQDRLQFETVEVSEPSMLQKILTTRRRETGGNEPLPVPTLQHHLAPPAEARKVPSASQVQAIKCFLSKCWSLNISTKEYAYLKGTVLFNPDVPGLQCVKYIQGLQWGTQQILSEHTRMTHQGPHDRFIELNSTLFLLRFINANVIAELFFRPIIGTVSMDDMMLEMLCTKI
SF1 AF2mut Luc: nonselective inhibitor or artifact in SF-1 mutant DAX1 counter-screen. AID 652136. inhibition, % at 6.8 µM. shares compounds with DAX1 inh-2. HEK293 StAR-luciferase, SF-1 AF2 mutant, luminescence. 78% of 2,400 active;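 active means inhibition above the mean of all tested compounds plus 3 SD, cut at about 3% in these data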;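 further: 0% = DAX-1 transfected cells with DMSO and 100% = cells without DAX-1 with DMSO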
* = called active by the depositor; x = no result given.

SMILES	ssDAF-12 act	NR1D1 modulator	hgDAF12 agonist	DAX1 inh-1	DAX1 inh-2	hcDAF-12 act	DAX1 inh confirm	SF1 AF2mut Luc
COc1cc(NC(=O)CCCN2C(=O)NC(C)(C)C2=O)cc(OC)c1	-1	-5	-3	1	4.8*	0	2	0
O=C(NN=C1CCC(=NNC(=O)c2ccccn2)CC1)c1ccccn1	0	-5	17*	0	5.7*	6	1	1
Cc1ccc(S(C)(=O)=NC(=O)NC(=O)c2c(F)cccc2Cl)cc1 (stereo not given)	-1	0	1	1	0	-1	x	x
Cc1cccc(C)c1Nc1nc2ccccc2o1	0	-7	-2	-1	0	-1	x	x
COc1ccc(-c2cc(=O)c3c(C)cc(O)cc3o2)cc1	1.8*	-7	12*	2	5.6*	6.5*	13*	4.6*
COc1ccccc1NC(=S)OC1CCC12CCC(c1ccccc1)CC2 (stereo not given)	-1	4	2	x	0	1	x	x
CCOc1ncccc1C(=O)NCC(c1ccccc1)N(C)C (stereo not given)	0	-2	-1	1	5.1*	4	8.1*	4.0*
CC(=O)Nc1ccc(-c2ccnc3c2CC(C(=O)NCc2ccco2)O3)cc1 (stereo not given)	1	-4	-2	x	4.7*	5	12*	-6
O=C(NCCc1cccc(Cl)c1)c1cccs1	-2	-5	11*	0	4.5*	4	6.6*	3.8*
COc1ccc(-c2csc(-c3ccc(C(=O)O)cc3)n2)cc1	1	-7	12*	3	4.7*	4	12*	7.0*
N#C/C(=C\c1ccncc1)c1nc2ccccc2[nH]1	-1	4	4	x	0	0	x	x
Cc1ccc(NC(=O)CCCNC(=O)c2ccc(Cl)cc2)c(O)c1	1	-6	8	0	5.3*	6.4*	4.1*	3.7*
CC(=O)Nc1cccc(C(=O)OCC(=O)c2ccccc2Cl)c1	0	3	10	3	5.1*	4	7.3*	5.6*
COc1ccc(NC(=O)CSc2nnc(NC(=O)C3CCC3)s2)cc1	-1	0	0	0	0	-2	x	x
O=S1(=O)N[C@@H](Cc2ccccc2)COc2cccc(N3CCCC3)c21	-1	0	-2	x	1	-1	x	x
Cc1ccc(C)c(OCc2cc(C(=O)N3C[C@@H](C)O[C@@H](C)C3)no2)c1	-1	-4	9	2	4.6*	1	4.8*	4.2*
CC(C)c1onc(C(=O)Nc2sc3c(c2C#N)CCC3)c1[N+](=O)[O-]	-1	2	-2	2	0	1	x	x
COC(=O)c1cc2c(c3c4cc(F)ccc4n(S(=O)(=O)c4ccc(OC)cc4)c13)C(=O)N(Cc1ccccc1OC)C2	-1	8	1	x	0	-1	x	x
CCCCCCC[C@@H](C/C=C/CCC(=O)N(C)C/C(=C/Cl)C/C(=C\C(=O)N1CC(OC)=CC1=O)OC)OC	0	-5	-12	3	19*	0	6.2*	-5
CCC1CCCCN1C(=O)CCS(=O)(=O)c1ccccc1 (stereo not given)	0	-3	1	1	4.8*	2	4.2*	1
O=C(Nc1nnc(C2CC2)s1)c1cc2ccccc2o1	0	-6	13*	2	6.1*	3	7.3*	4.8*
COc1ccc(-c2cn3c(C)c(C(=O)Nc4ccncc4)sc3n2)cc1	-2	-1	-3	-2	-3	-3	x	x
Cc1ccc(NC(=O)C/C(N)=N/OC(=O)Nc2cccc(C)c2)cc1	-1	-5	3	0	5.0*	2	2	1
CCN(CC)CCCn1c2c(c(SCC(=O)N3CCCc4ccccc43)nc1=O)CCC2	-1	-2	1	0	8.0*	0	2	0
Cc1nn(-c2ccccc2)c(N)c1Sc1cccc([N+](=O)[O-])c1	-1	0	5	-1	-1	-4	x	x
SMILES	ssDAF-12 act	NR1D1 modulator	hgDAF12 agonist	DAX1 inh-1	DAX1 inh-2	hcDAF-12 act	DAX1 inh confirm	SF1 AF2mut Luc
CCN(C(=O)CSc1ncccn1)c1c(N)n(Cc2ccccc2)c(=O)[nH]c1=O	-1	6	0	1	4.7*	0	1	2
COC(=O)[C@]12C[C@H](CC(=O)NCCC(C)C)C(=O)N(CCc3ccc(OC)c(OC)c3)C1=C[C@H](C(C)C)O[C@@H]2C1CC1	-1	10	-3	x	0	-1	x	x
O=C(N=C1N(Cc2ccccc2)C[C@]2(C=C3CCCCC3n3c(=O)n(-c4ccccc4)c(=O)n32)N1C(=O)OCc1ccccc1)c1ccccc1 (stereo not given in full)	-1	8	0	x	1	-2	x	x
COc1ccc(-c2csc(Nc3cc(C)ccn3)n2)cc1OC	-2	0	-1	-1	-1	-1	x	x
CNc1cc(-c2ccc(CC#N)cc2)ncn1	-1	2	8	x	4.5*	3	6.8*	5.5*
S=C(Nc1nc2c(s1)CCCC2)NC1CC1	0	-4	10	1	5.3*	3	6.4*	4.3*
Fc1cccc(Cc2c(-c3ccccc3)nc3ccc(Cl)cn23)c1	-1	-3	3	x	4.6*	1	0	0
CC[C@@H](CCC(=O)N(c1ccccc1)c1ccccc1)c1ccc(C)cc1	-2	-5	0	x	0	-1	x	x
COc1ccccc1C(=O)NCCn1ccc2ccccc21	-1	0	0	0	1	-1	x	x
O=C(CSc1ccccc1)NC1CCCCCC1	0	0	9	0	6.2*	6.3*	7.7*	3.8*
CC(CC(=O)N(CCC1=CCCCC1)c1c(N)n(Cc2ccccc2)c(=O)[nH]c1=O)c1ccccc1 (stereo not given)	-1	1	1	1	6.3*	0	1	-2
CC(C)(C)C(=O)NC(=S)Nc1ccccc1C(=O)NC1CCCCC1	-1	-6	1	1	1	2	x	x
O=C(NC1CC1c1ccccc1)N1CCC(c2nc3ccc(Cl)cc3[nH]2)CC1 (stereo not given)	-1	-7	-1	x	-2	-1	x	x
COc1cccc(N2CCN(C(=O)CCCCCn3c(=S)[nH]c4cc5c(cc4c3=O)OCO5)CC2)c1	-1	-16	3	0	-1	1	x	x
CC1CCCCN1C(=O)CSc1nnc(-c2cccs2)o1 (stereo not given)	0	-4	7	0	1	4	x	x
CC(=O)Nc1ccc(-c2ccnc3c2CC(C(=O)NCc2ccccc2)O3)cc1 (stereo not given)	0	-2	-6	x	4.5*	1	9.6*	-7
Cc1ccc(C)c(NC(=O)Nc2ccc3c(c2)OCO3)c1	0	-8	2	2	3	1	x	x
